From PubChem BioAssay (NCI)
Compounds without any hit were thinned out: in the full panel of roughly 83,000, 20% have a hit.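 Negative percent growth values reflect cell death: -40 means 40% of the cells present at the start died, and -100 means all died.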 Activity calls are given as the source filed them.

These compounds were tested on A549/ATCC NSCLC (assay: NCI-60 one-dose screen, 48 h (100 = growth as untreated, 0 = no growth, -100 = all killed)). Conditions: 10 µM unless noted.
Protocol: Growth inhibition of the A549/ATCC human Non-Small Cell Lung tumor cell line is measured as a screen for anti-cancer activity. Cells are grown in 96 well plates and exposed to the test compound for 48 hours. Compounds are tested at a single concentration, which is 10^-5 M for most compounds. The reported endpoint is percent growth (GI% or GIPRCNT), where numbers from 0 - 100% represent growth inhibition, and numbers from -100% - 0 represent cell death. For example, a value of 40 represents 60% growth inhibition. A value of 0 means no net growth occurred over the course of the experiment. A value of -40 indicates 40% of cells at the beginning of the experiment died by the end of the experiment. A value of -100 means all cells are dead at the end of the experiment.
NCI-60 Human Tumor Cell Lines Screen was performed using the standard one-dose NCI protocol, which is described in more detail at https://dtp.cancer.gov/discovery_development/nci-60/default.htm.
Compounds with GIPRCNT values below 10 were considered active. Activity score was based on GIPRCNT using the following formula: […]
Score is 0 for GIPRCNT values of 100 or above, 50 for GIPRCNT values of 0, and 100 for GIPRCNT values of -100.

For `COc1ccc2c(c1)c(-c1nonc1-c1c[nH]c3ccc(Br)cc13)cn2C`, which growth is on record?
Its growth is 28.1% (inactive).

For `CC1(C)CC2=C3C=C[C@@H]4[C@@]5(C)CC[C@H](O)C(C)(C)[C@@H]5CC[C@@]4(C)[C@]3(C)CC[C@@]2(C(=O)O)CC1=O`, which growth is on record?
Its growth is 39.2% (inactive).

How did the growth turn out when `O=S(=O)(c1ccccc1)N1CCCN(c2nc(-c3ccccc3)nc3nc(-c4ccccc4)oc23)CC1` was run?
Its growth is 105% (inactive).

For `CCOC(=O)C1=C(C)N=C2SC=C(c3ccccc3)N2[C@H]1c1cn[nH]c1-c1ccc(Cl)cc1`, which growth is on record?
The growth was 56.4% (inactive).

How did the growth turn out when `COc1ccc(-c2cc(-c3cc(OC)c(OC)c(OC)c3)c(C#N)c(=O)n2CCCCCC(=O)NO)cc1` was run?
Its growth is 87.2% (inactive).

For `COc1ccc(C2CC(c3ccc(Nc4nc(Nc5ccc(F)cc5)nc(Nc5ccc(F)cc5)n4)cc3)=NN2C(C)=O)cc1` (stereo not given), which growth is on record?
The growth was 82.5% (inactive).

How did the growth turn out when `C#CCn1cnc2c(Nc3cccc(NC(=O)CCl)c3)ncnc21` was run?
Its growth is 44.8% (inactive).

With `COc1ccc(C2C(C#N)=C(N)Oc3c2sc2c(Br)cccc32)cc1` (stereo not given) as the compound, how does the growth read?
Its growth is 35.5% (inactive).

`O=C1Nc2ccc(F)cc2/C1=N/c1nnc(Sc2ccccc2)s1` was tested. Which growth did it give?
Its growth is 96.8% (inactive).

With `Cc1cc2oc(=O)cc(CP(=O)(O)O)c2cc1O` as the compound, how does the growth read?
The growth was 99.9% (inactive).

Which growth does the source give for `NC(=O)c1c(NC(=O)c2ccc(Cl)cc2)sc2c1CCC(=O)C2` here?
The growth was 98.5% (inactive).

`COC(=O)c1c2c(c(C)[n+]([O-])c1C)C(=O)C=CC2=O` was tested. Which growth did it give?
The growth was 15.8% (inactive).

With `COc1ccc(Cn2cc(C(=O)N=Nc3c(O)[nH]c4c(Cl)cccc34)nn2)cc1` as the compound, how does the growth read?
The growth was 102% (inactive).

With `CC(=O)c1c(Nc2ccc(F)c(F)c2F)[nH]c2c(F)cc(F)cc2c1=O` as the compound, how does the growth read?
Its growth is 4.48% (active).

Which growth does the source give for `C/C(=C(\c1ccc(OCCN2CCCCCC2)cc1)c1ccc(OC(=O)Cc2ccccc2)cc1)c1ccc(Cl)cc1` here?
Its growth is 31.7% (inactive).

`N/C(=N\c1nc2ccccc2s1)NC(=NC1CCCCC1)NC1CCCCC1` was tested. Which growth did it give?
The growth was 45.9% (inactive).

`COC(=O)C1=C(C(=O)Nc2cccnc2)C2OC1(C(Cc1ccccc1)Oc1ccccc1)C1OC21` (stereo not given) was tested. Which growth did it give?
Its growth is 88.8% (inactive).

How did the growth turn out when `CN(C)c1ccc(/C=C/C(=O)c2ccccc2)cc1` was run?
The growth was 65.4% (inactive).

How did the growth turn out when `Cc1cc(N2CCN(C)CC2)nc(NCc2cc(Nc3ccnc4cc(Cl)ccc34)ccc2F)n1` was run?
The growth was -17% (active).

How did the growth turn out when `Cc1ncc(C(=O)Nc2ccc(CN3CCN(C)CC3)c(C(F)(F)F)c2)cc1C#Cc1cnc(N)c2cnccc12` was run?
The growth was 13.3% (inactive).

For `CC1=C(C(=O)n2c3ccccc3c3ccccc32)C(c2cccc([N+](=O)[O-])c2)C(C(=O)n2c3ccccc3c3ccccc32)=C(C)N1`, which growth is on record?
The growth was 102% (inactive).

With `CN(Cc1cnc2nc(N)nc(N)c2n1)c1c(Cl)cc(C(=O)NC(CCC(=O)O)C(=O)O)cc1Cl` (stereo not given) as the compound, how does the growth read?
Its growth is 15.6% (inactive).

How did the growth turn out when `COc1cc(-c2nc(NC(C)=O)sc2-c2ccnc(NCCNS(=O)(=O)c3ccccc3)n2)ccc1Cl` was run?
Its growth is 25.6% (inactive).

With `CCCCCCCCn1ccc2cc(NC(=O)Cn3cc(CN4CCC(C)CC4)nn3)ccc21` as the compound, how does the growth read?
The growth was 21.1% (inactive).

For `CC[C@@H](c1ccc2cc(OC)ccc2c1)C(C)(C)C(=O)F`, which growth is on record?
Its growth is 92.5% (inactive).

Which growth does the source give for `CCSC1=CC(=O)c2ccccc2C1=O` here?
The growth was 93.2% (inactive).

`Cc1c2ccccc2nc2c1ccc1cccnc12` was tested. Which growth did it give?
The growth was 59.8% (inactive).

With `CCOC(=O)c1cn2ncnc(Oc3ccc(NC(=O)NC4CC4)c(F)c3)c2c1C` as the compound, how does the growth read?
Its growth is 102% (inactive).

How did the growth turn out when `C=CCn1c(SCC(=O)Nc2ccc(C(=O)/C=C/c3ccc(OC)cc3)cc2)nnc1-c1ccccc1` was run?
The growth was 83% (inactive).

How did the growth turn out when `CCOC(=O)c1c(NC(=O)c2ccc(OC)cc2)sc2c(CN(C)C)c(O)ccc12` was run?
The growth was 74% (inactive).

With `Nc1c(C(=O)Nc2cccc3ncccc23)sc2nc3c(cc12)C(=O)CCC3` as the compound, how does the growth read?
The growth was 49.6% (inactive).

Which growth does the source give for `Cc1nc2ccccc2c(/C=C/c2ccc(C(F)(F)F)cc2)c1C(=O)/C=C/c1ccccc1` here?
The growth was 6.27% (active).

`N#CCC1=NC(c2cccs2)=Nc2ccccc2S1` was tested. Which growth did it give?
The growth was 96% (inactive).

With `C#CCOc1ccc2ncnc(Nc3cccc(NC(=O)CCl)c3)c2c1` as the compound, how does the growth read?
Its growth is 67% (inactive).

Which growth does the source give for `NNC(=S)N/N=C/c1ccccn1` here?
The growth was 46.9% (inactive).

With `O=C1c2cccnc2C(=O)c2c1c(C(=O)OCCCN1CCCCC1)c1ccccn21` as the compound, how does the growth read?
Its growth is -63.8% (active).

How did the growth turn out when `O=C1/C(=C/c2ccc(C(F)(F)F)cc2)COc2ccc(O)cc21` was run?
The growth was 87.1% (inactive).

For `Cc1ccc(/C=C/C(=O)c2ccc(NC(=O)CSc3nc4c([nH]3)c(=O)n(C)c(=O)n4C)cc2)c(C)c1`, which growth is on record?
The growth was 33.6% (inactive).

With `Cc1nc2sc(C(=O)Nc3ccccc3)c(N)c2cc1C(=O)/C=C/c1ccccc1` as the compound, how does the growth read?
Its growth is 13.2% (inactive).

For `O=C(NCc1ccccc1O)c1cccc2ccccc12`, which growth is on record?
Its growth is 87.4% (inactive).
